Measurements: ChEMBL document CHEMBL3988442, “University of Dundee, Small-Polar-MMV Screening Library” (2021)

system: Trypanosoma cruzi; assay: Trypanosoma cruzi phosphomannomutase and mannose-1-phosphate guanylyltransferase assay; assay type: functional; parameters: scale not given: direction of the effect not stated beside the values; conditions: 10 µM

Row | Structure (SMILES) | Percent Effect
1 | COc1cccc(C2CC(=O)Nc3nc(N4CCOCC4)sc32)c1OC (centres undefined) | -0.487%
2 | Cc1nccn1-c1cc(CNC(=O)C(C)(C)C)ccn1 | 0.588%
3 | CNS(=O)(=O)c1ccc(C(=O)N2CCCC2c2ccccc2)o1 (centres undefined) | 2.15%
4 | Cc1csc(N2CCN(C(=O)Cc3ccsc3)CC2)n1 | 7.26%
5 | CN(Cc1cccc(F)c1)C(=O)CN1CCCC1CCc1ccccc1 (centres undefined) | 3.44%
6 | CN(CC1(O)CCCCC1)C1CCCN(Cc2noc(C3CC3)n2)C1 (centres undefined) | -3.46%
7 | Cc1cnnn1Cc1ncn2c1CN(Cc1cccs1)CCC2 | -5.18%
8 | CC(C)C(=O)NCCNc1nccc(-c2cc(C(=O)O)ccn2)n1 | 2.74%
9 | COCCN1CCC(CN(CC2CCCO2)C(=O)COC)CC1 (centres undefined) | 7.09%
10 | CNC(=O)c1ccc(CN2CCC(N(C)Cc3noc(C)n3)C2)cc1 (centres undefined) | -2.25%
11 | O=C([C@H]1CN(CCc2ccccc2)C[C@H]2OCC[C@@H]12)N1CCCO1 | 6.37%
12 | O=C(Cc1ccsc1)N1C[C@@H]2CN(Cc3ccoc3)CCO[C@@H]2C1 | 1.86%
13 | Cn1c(Cn2cccn2)nnc1C1CCN(Cc2cccnc2N)CC1 | -3.4%
14 | Cc1cc(C)n(CC2CCCCN2CC(=O)Nc2cccnc2)n1 (centres undefined) | 9.25%
15 | COCc1nc(C(=O)N2CCCCC2Cn2cccn2)cs1 (centres undefined) | 6.82%
16 | Cn1nnc2c1CCN(CC1CC1)C2COCc1ccccc1 (centres undefined) | 2.36%
17 | COCC(c1cccc(C(F)(F)F)c1)N(C)C(=O)c1ccncc1 (centres undefined) | 8.46%
18 | Cc1ccc(C(=O)NC2CCN(Cc3noc(CC(C)C)n3)CC2)s1 | -8.75%
19 | CCN(C(=O)CS(=O)(=O)Cc1cc(Cl)c2c(c1)OCCCO2)C1CC1 | -7.84%

molecular target: T1, Arginase-2, mitochondrial (Homo sapiens) (UniProt P78540); assay: in vitro enzyme assay to detect the production of urea directly proportional to the activity of Arginase II; assay type: functional; parameters: scale not given: in the data most compounds retested in dose-response had high values; conditions: 33.3 µM
T1 sequence (whole entry): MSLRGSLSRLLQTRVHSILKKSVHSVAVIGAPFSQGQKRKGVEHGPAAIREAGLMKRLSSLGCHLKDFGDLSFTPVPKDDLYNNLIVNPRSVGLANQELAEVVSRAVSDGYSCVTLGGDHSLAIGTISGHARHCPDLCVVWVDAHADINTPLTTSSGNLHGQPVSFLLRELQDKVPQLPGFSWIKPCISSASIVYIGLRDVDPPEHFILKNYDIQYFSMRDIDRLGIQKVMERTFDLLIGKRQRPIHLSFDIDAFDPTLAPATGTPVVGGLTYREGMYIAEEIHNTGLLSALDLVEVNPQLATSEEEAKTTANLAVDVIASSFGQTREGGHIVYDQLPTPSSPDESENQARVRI

Row | Structure (SMILES) | Percent Effect
20 | O=C(c1ccn[nH]1)N1CCCC(n2cncn2)C1 (centres undefined) | 0.645%
21 | CN(c1ccncn1)C1CC2(CCN(C(=O)c3cccs3)C2)C1 (centres undefined) | -2.09%
22 | CCC1(CO)CCCN(c2ncccc2C#N)C1 (centres undefined) | -3.81%
23 | CCN(CC)C(=O)c1ccn(COc2cc(C)cc(C)c2)n1 | -5.81%
24 | CCCS(=O)(=O)NCC1CCOc2ccccc2C1 (centres undefined) | 17.9%
25 | Cc1ccc(C2CSCCN2C(=O)C2=CCCC2)o1 (centres undefined) | 1.24%
26 | CC(C)c1nc(C(=O)N2CCOCC2CC(=O)c2ccco2)c[nH]1 (centres undefined) | 0%
27 | Cc1nn(C)c(N2CCOCC2)c1CNC1CCc2ccccc2C1 (centres undefined) | -2.28%
28 | CNc1nc(C(=O)N2CCCC(c3nccn3CC3CCC3)C2)cs1 (centres undefined) | 0.455%
29 | Cc1cc(Nc2nc(C)cs2)nc(C2CCCCN2CCO)n1 (centres undefined) | -5.34%
30 | N#Cc1cccc(CN2CC[C@@H]3[C@@H]2CC(=O)N3Cc2cccnc2)c1 | -1.17%
31 | O=C(NCCNc1ncccn1)N1CCSCC1 | -5.21%
32 | CN(C)CCn1c(=O)oc2ccc(NC(=O)C3CCCO3)cc21 (centres undefined) | 1.56%
33 | CC(NC(=O)C1=NN(C)C(=O)CC1)c1ccc(Cl)cc1Cl (centres undefined) | 8.64%
34 | CCn1c(=O)nc2n1C(=O)N(c1cccc(Cl)c1)C2 | 2.29%
35 | O=C(c1ccc(Cl)o1)N1CCCN(Cc2cscn2)CC1 | -2.74%
36 | CC(N(C)Cc1nc2c(cnn2C)c(=O)[nH]1)C(C)(C)C (centres undefined) | 2.03%
37 | CCc1noc(C2CCCCN2C(=O)c2nnc3ccccc3n2)n1 (centres undefined) | -7.57%
38 | Cc1cccc(N2CCN(C(=O)CN3CCN(CCO)CC3)CC2)c1 | 0.798%
39 | O=C(CCc1ccc(=O)[nH]n1)N1CCCC(COc2ccc(F)cc2)C1 (centres undefined) | 2.65%

Row | Structure (SMILES) | Percent Effect
40 | O=C(Cc1ccccn1)N1CCN(CC2CC2)c2ncccc2C1 | -0.699%
41 | COc1cccc(C2CC(=O)Nc3nc(N4CCOCC4)sc32)c1OC (centres undefined) | 21.3%
42 | Cc1nccn1-c1cc(CNC(=O)C(C)(C)C)ccn1 | 34.1%
43 | CNS(=O)(=O)c1ccc(C(=O)N2CCCC2c2ccccc2)o1 (centres undefined) | -3.6%
44 | Cc1csc(N2CCN(C(=O)Cc3ccsc3)CC2)n1 | 3.21%
45 | CN(Cc1cccc(F)c1)C(=O)CN1CCCC1CCc1ccccc1 (centres undefined) | -1.38%
46 | CN(CC1(O)CCCCC1)C1CCCN(Cc2noc(C3CC3)n2)C1 (centres undefined) | -1.08%
47 | Cc1cnnn1Cc1ncn2c1CN(Cc1cccs1)CCC2 | -0.955%
48 | CC(C)C(=O)NCCNc1nccc(-c2cc(C(=O)O)ccn2)n1 | 6.82%
49 | COCCN1CCC(CN(CC2CCCO2)C(=O)COC)CC1 (centres undefined) | 4.86%
50 | CNC(=O)c1ccc(CN2CCC(N(C)Cc3noc(C)n3)C2)cc1 (centres undefined) | 4.42%
51 | O=C([C@H]1CN(CCc2ccccc2)C[C@H]2OCC[C@@H]12)N1CCCO1 | -46.1%
52 | O=C(Cc1ccsc1)N1C[C@@H]2CN(Cc3ccoc3)CCO[C@@H]2C1 | 0.955%
53 | Cn1c(Cn2cccn2)nnc1C1CCN(Cc2cccnc2N)CC1 | 0.883%
54 | Cc1cc(C)n(CC2CCCCN2CC(=O)Nc2cccnc2)n1 (centres undefined) | 12.5%
55 | COCc1nc(C(=O)N2CCCCC2Cn2cccn2)cs1 (centres undefined) | -3.24%
56 | Cn1nnc2c1CCN(CC1CC1)C2COCc1ccccc1 (centres undefined) | 5.36%
57 | COCC(c1cccc(C(F)(F)F)c1)N(C)C(=O)c1ccncc1 (centres undefined) | -4.21%
58 | Cc1ccc(C(=O)NC2CCN(Cc3noc(CC(C)C)n3)CC2)s1 | -8.28%
59 | CCN(C(=O)CS(=O)(=O)Cc1cc(Cl)c2c(c1)OCCCO2)C1CC1 | 5.32%

molecular target: T2, Proteasome subunit beta (Trypanosoma cruzi) (UniProt O96673); assay: Trypanosoma cruzi proteasome chymotrypsin-like activity (TcProtChymo) assay.; assay type: functional; parameters: scale not given: in the data most compounds retested in dose-response had high values; conditions: 9.37 µM
T2 sequence (whole entry): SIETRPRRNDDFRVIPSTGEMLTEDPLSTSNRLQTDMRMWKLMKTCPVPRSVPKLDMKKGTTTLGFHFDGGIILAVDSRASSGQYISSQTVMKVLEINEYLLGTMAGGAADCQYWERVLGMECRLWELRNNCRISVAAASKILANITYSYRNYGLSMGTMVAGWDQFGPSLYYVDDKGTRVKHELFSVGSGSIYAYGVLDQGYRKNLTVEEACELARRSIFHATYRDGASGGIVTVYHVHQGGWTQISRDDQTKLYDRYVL

Row | Structure (SMILES) | Percent Effect
60 | O=C(c1ccn[nH]1)N1CCCC(n2cncn2)C1 (centres undefined) | 12.9%
61 | CN(c1ccncn1)C1CC2(CCN(C(=O)c3cccs3)C2)C1 (centres undefined) | 1.09%
62 | CCC1(CO)CCCN(c2ncccc2C#N)C1 (centres undefined) | -0.69%
63 | CCN(CC)C(=O)c1ccn(COc2cc(C)cc(C)c2)n1 | 14.1%
64 | CCCS(=O)(=O)NCC1CCOc2ccccc2C1 (centres undefined) | 5.32%
65 | Cc1ccc(C2CSCCN2C(=O)C2=CCCC2)o1 (centres undefined) | 2.83%
66 | CC(C)c1nc(C(=O)N2CCOCC2CC(=O)c2ccco2)c[nH]1 (centres undefined) | 8.92%
67 | Cc1nn(C)c(N2CCOCC2)c1CNC1CCc2ccccc2C1 (centres undefined) | -2.87%
68 | CNc1nc(C(=O)N2CCCC(c3nccn3CC3CCC3)C2)cs1 (centres undefined) | 7.81%
69 | Cc1cc(Nc2nc(C)cs2)nc(C2CCCCN2CCO)n1 (centres undefined) | 13.9%
70 | N#Cc1cccc(CN2CC[C@@H]3[C@@H]2CC(=O)N3Cc2cccnc2)c1 | 13.7%
71 | O=C(NCCNc1ncccn1)N1CCSCC1 | 7.39%
72 | CN(C)CCn1c(=O)oc2ccc(NC(=O)C3CCCO3)cc21 (centres undefined) | 6.8%
73 | CC(NC(=O)C1=NN(C)C(=O)CC1)c1ccc(Cl)cc1Cl (centres undefined) | 11.9%
74 | CCn1c(=O)nc2n1C(=O)N(c1cccc(Cl)c1)C2 | 13.7%
75 | O=C(c1ccc(Cl)o1)N1CCCN(Cc2cscn2)CC1 | 16.1%
76 | CC(N(C)Cc1nc2c(cnn2C)c(=O)[nH]1)C(C)(C)C (centres undefined) | 7.72%
77 | CCc1noc(C2CCCCN2C(=O)c2nnc3ccccc3n2)n1 (centres undefined) | 14.6%
78 | Cc1cccc(N2CCN(C(=O)CN3CCN(CCO)CC3)CC2)c1 | 3.51%
79 | O=C(CCc1ccc(=O)[nH]n1)N1CCCC(COc2ccc(F)cc2)C1 (centres undefined) | 16.3%

Row | Structure (SMILES) | Percent Effect
80 | O=C(Cc1ccccn1)N1CCN(CC2CC2)c2ncccc2C1 | 4.85%
81 | COc1cccc(C2CC(=O)Nc3nc(N4CCOCC4)sc32)c1OC (centres undefined) | 18.1%
82 | Cc1nccn1-c1cc(CNC(=O)C(C)(C)C)ccn1 | 18.1%
83 | CNS(=O)(=O)c1ccc(C(=O)N2CCCC2c2ccccc2)o1 (centres undefined) | -2.96%
84 | Cc1csc(N2CCN(C(=O)Cc3ccsc3)CC2)n1 | 20.9%
85 | CN(Cc1cccc(F)c1)C(=O)CN1CCCC1CCc1ccccc1 (centres undefined) | 2%
86 | CN(CC1(O)CCCCC1)C1CCCN(Cc2noc(C3CC3)n2)C1 (centres undefined) | 10.9%
87 | Cc1cnnn1Cc1ncn2c1CN(Cc1cccs1)CCC2 | 15.3%
88 | CC(C)C(=O)NCCNc1nccc(-c2cc(C(=O)O)ccn2)n1 | 13.1%
89 | COCCN1CCC(CN(CC2CCCO2)C(=O)COC)CC1 (centres undefined) | 5.79%
90 | CNC(=O)c1ccc(CN2CCC(N(C)Cc3noc(C)n3)C2)cc1 (centres undefined) | 15.9%
91 | O=C([C@H]1CN(CCc2ccccc2)C[C@H]2OCC[C@@H]12)N1CCCO1 | 11.6%
92 | O=C(Cc1ccsc1)N1C[C@@H]2CN(Cc3ccoc3)CCO[C@@H]2C1 | 14.6%
93 | Cn1c(Cn2cccn2)nnc1C1CCN(Cc2cccnc2N)CC1 | 3.86%
94 | Cc1cc(C)n(CC2CCCCN2CC(=O)Nc2cccnc2)n1 (centres undefined) | -1.74%
95 | COCc1nc(C(=O)N2CCCCC2Cn2cccn2)cs1 (centres undefined) | -0.761%
96 | Cn1nnc2c1CCN(CC1CC1)C2COCc1ccccc1 (centres undefined) | 3.44%
97 | COCC(c1cccc(C(F)(F)F)c1)N(C)C(=O)c1ccncc1 (centres undefined) | 23.2%
98 | Cc1ccc(C(=O)NC2CCN(Cc3noc(CC(C)C)n3)CC2)s1 | 8.82%
99 | CCN(C(=O)CS(=O)(=O)Cc1cc(Cl)c2c(c1)OCCCO2)C1CC1 | 7.62%
